Experimental data: PubChem BioAssay (NCI)
About 79,000 compounds went through this panel and 15% of them were active in at least one assay; those are over-represented in the sample as a whole. Calls of active or inactive are those of the source. Rule as the data show it: active = growth inhibition above about 70%; inactive = the rest.

Assays:
[1] = NCI Yeast Anticancer Drug Screen. Data for the mlh1 strain (AID 171);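 also: 0% = growth of vehicle-treated control cultures of the same strain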; settings: S. cerevisiae mlh1 strain growth inhibition, stronger effect = higher value
How it was run: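 Compounds are applied to a genetically altered yeast strain, and its growth is compared with that of vehicle-treated cultures to give percent inhibition.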

[2] = NCI Yeast Anticancer Drug Screen. Data for the sgs1 strain (AID 173);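 also: 0% = growth of vehicle-only control cultures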; settings: S. cerevisiae sgs1 mutant, stronger effect = higher value
How it was run: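 Compounds applied to genetically altered yeast; growth compared with vehicle-treated cultures to give % inhibition.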

[3] = NCI Yeast Anticancer Drug Screen. Data for the mlh1 rad18 strain (AID 175); settings: S. cerevisiae mlh1 rad18 strain growth inhibition, stronger effect = higher value
How it was run: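 Cells of a genetically altered yeast strain, deficient in DNA damage repair, were treated with compound. Their growth was then compared with that of vehicle-treated cultures to give inhibition.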

[4] = NCI Yeast Anticancer Drug Screen. Data for the rad18 strain (AID 177); settings: S. cerevisiae rad18 mutant growth inhibition, stronger effect = higher value
How it was run: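 Compounds are applied to a repair-deficient yeast strain, and growth is compared with that of vehicle-treated cultures to give percent inhibition.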

[5] = NCI Yeast Anticancer Drug Screen. Data for the rad52 strain (AID 147);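 also: 0% = growth of vehicle-treated control cultures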; settings: S. cerevisiae rad52 mutant growth inhibition, stronger effect = higher value
How it was run: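 DNA repair-defective yeast; compound exposure; growth scored against vehicle controls.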

[6] = NCI Yeast Anticancer Drug Screen. Data for the wt1 strain (AID 149);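 also: 0% = growth of vehicle-treated wt1 cultures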; settings: S. cerevisiae wt1 strain (SPY 50644) growth inhibition, stronger effect = higher value
How it was run: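 Using yeast strain wt1, compound-induced growth inhibition was determined against vehicle-treated cultures.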

[7] = NCI Yeast Anticancer Drug Screen. Data for the rad50 strain (AID 155);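 also: 0% = growth of vehicle-only cultures of the same strain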; settings: S. cerevisiae rad50 strain growth inhibition, stronger effect = higher value
How it was run: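 Relative growth inhibition (compound vs vehicle) was measured in yeast with a defined repair-gene alteration.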

[8] = NCI Yeast Anticancer Drug Screen. Data for the mec2-1 strain (AID 157); settings: S. cerevisiae mec2-1 strain, stronger effect = higher value
How it was run: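 Growth inhibition is read against vehicle-treated controls after compound exposure of the mec2-1 yeast strain, which is defective in DNA damage repair or cell cycle control.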

[9] = NCI Yeast Anticancer Drug Screen. Data for the rad14 strain (AID 159);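 also: 0% = growth of vehicle-treated control cultures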; settings: S. cerevisiae rad14 strain growth inhibition, stronger effect = higher value
How it was run: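 Screen for anticancer potential: a yeast strain altered in DNA damage repair is grown with compound, and reduced growth is quantified against vehicle controls.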

[10] = NCI Yeast Anticancer Drug Screen. Data for the sgs1 mgt1 strain (AID 161);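 also: 0% = growth of cultures given vehicle only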; settings: S. cerevisiae sgs1 mgt1 strain, stronger effect = higher value
How it was run: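 Yeast cells carrying a defined DNA-repair defect were exposed to test compounds. Growth inhibition was measured relative to vehicle-treated controls.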

[11] = NCI Yeast Anticancer Drug Screen. Data for the cln2 rad14 strain (AID 165);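 also: 0% = growth equal to vehicle treated cultures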; settings: S. cerevisiae cln2 rad14 strain, stronger effect = higher value
How it was run: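 Growth inhibition, relative to vehicle-treated controls, is the read-out. The test organism is a yeast strain with defined genetic alterations, cln2 rad14.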

[12] = NCI Yeast Anticancer Drug Screen. Data for the bub3 strain (AID 167); settings: S. cerevisiae bub3 mutant strain, stronger effect = higher value
How it was run: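 Screening used yeast with an engineered genetic alteration affecting cell cycle control. Compound-exposed cultures were compared with vehicle cultures, and reduced growth was taken as inhibition.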

[13] = NCI Yeast Anticancer Drug Screen. Data for the wt2 strain (AID 169);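 also: 0% = growth of vehicle-treated yeast cultures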; settings: S. cerevisiae wt2 strain growth inhibition, stronger effect = higher value
How it was run: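 Compound exposure of yeast; growth compared with vehicle controls; inhibition reported.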

[14] = at 5.0 µM (retest, dose inferred, filed as 0.5)
[15] = at 50.0 µM (retest, dose inferred, filed as 5.0)

Measured: growth inhibition

O=C(O)CCCc1cc(I)c(N(CCCl)CCCl)c(I)c1
active: [1]; at 33.0 µM 85% | [1]; at 100.0 µM 95% | [2]; at 33.0 µM 88% | [2]; at 100.0 µM 96% | [3]; [15] 98% | [4]; at 33.0 µM 76% | [4]; at 100.0 µM 93%
inactive: [1]; at 1.2 µM -50% | [1]; at 3.7 µM -29% | [1]; at 11.0 µM -38% | [2]; at 1.2 µM -40% | [2]; at 3.7 µM -46% | [2]; at 11.0 µM -24% | [3]; [14] 25% | [3]; at 50.0 µM 69.3% | [4]; at 1.2 µM -63% | [4]; at 3.7 µM -50% | [4]; at 11.0 µM -13%

CC1CCCN(CCc2ccccc2)CC1 (stereo unspecified)
active: [10]; [15] 76% | [12]; [15] 83% | [3]; [15] 78%
inactive: [5]; at 1.2 µM 1% | [5]; at 3.7 µM 4% | [5]; at 11.0 µM 11% | [5]; at 33.0 µM 16% | [5]; at 100.0 µM 26% | [6]; at 1.2 µM 2% | [6]; at 3.7 µM 8% | [6]; at 11.0 µM 8% | [6]; at 33.0 µM 7% | [6]; at 100.0 µM 5% | [7]; at 1.2 µM 1% | [7]; at 3.7 µM 6% | [7]; [14] -8% | [7]; at 11.0 µM 10% | [7]; at 33.0 µM 13% | [7]; [15] 66% | [7]; at 50.0 µM 17.4% | [7]; at 100.0 µM 14% | [8]; at 1.2 µM 0% | [8]; at 3.7 µM 8% | [8]; [14] -13% | [8]; at 11.0 µM 12% | [8]; at 33.0 µM 15% | [8]; [15] 11% | [8]; at 50.0 µM 20.9% | [8]; at 100.0 µM 22% | [9]; at 1.2 µM 2% | [9]; at 3.7 µM 14% | [9]; at 11.0 µM 29% | [9]; at 33.0 µM 33% | [9]; at 100.0 µM 31% | [10]; [14] 13% | [10]; at 50.0 µM 28.8% | [11]; [14] 5% | [11]; [15] 37% | [11]; at 50.0 µM 58.6% | [12]; at 1.2 µM -3% | [12]; at 3.7 µM 0% | [12]; [14] 2% | [12]; at 11.0 µM 9% | [12]; at 33.0 µM 21% | [12]; at 50.0 µM 46.6% | [12]; at 100.0 µM 25% | [13]; at 1.2 µM 2% | [13]; at 3.7 µM 4% | [13]; at 11.0 µM 6% | [13]; at 33.0 µM 8% | [13]; at 100.0 µM 10% | [1]; at 1.2 µM 1% | [1]; at 3.7 µM 4% | [1]; at 11.0 µM 10% | [1]; at 33.0 µM 15% | [1]; at 100.0 µM 14% | [2]; at 1.2 µM 0% | [2]; at 3.7 µM 7% | [2]; at 11.0 µM 16% | [2]; at 33.0 µM 23% | [2]; at 100.0 µM 21% | [3]; [14] 19% | [3]; at 50.0 µM 34.9%
